Laboratory results published in PubChem BioAssay (NCI).
Values joined by “and” are separate entries in the source; they are usually repeats but may differ in a detail not shown here. Identical values can stand only once. The panel holds about 83,000 compounds, 20% with a hit somewhere; the sample as a whole holds those more often.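 Plates (96-well) were seeded with cells, treated with compound at one concentration, and incubated for 48 hours before percent growth was determined.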 A number with no mark means an inactive call. Active and inactive are the calls of the source. The calls were made as follows: active = growth percent below 10; inactive = the rest.

Legend:
Test in all cases: NCI-60 one-dose screen, 48 h (100 = growth as untreated, 0 = no growth, -100 = all killed)
Details in all cases: 10 µM unless noted
[1] = system: NCI-H23 lung
[2] = system: NCI-H226 lung
[3] = system: NCI-H322M lung
[4] = system: HOP-62 NSCLC
[5] = system: HOP-92 NSCLC
[6] = system: A549/ATCC NSCLC
[7] = system: 786-0 renal
[8] = system: K-562 leukemia
[9] = system: MALME-3M melanoma
[10] = system: MDA-MB-231 breast
[11] = system: SF-268 CNS
[12] = system: UACC-257 melanoma
[13] = system: M14 melanoma
[14] = system: NCI-H522 lung
[15] = system: COLO 205 colon
[16] = system: DU-145 prostate
[17] = system: RXF 393 renal
[18] = system: SF-295 CNS
[19] = system: SF-539 CNS

SMILES	growth [1]	growth [2]	growth [3]	growth [4]	growth [5]	growth [6]	growth [7]	growth [8]	growth [9]	growth [10]	growth [11]	growth [12]	growth [13]	growth [14]	growth [15]	growth [16]	growth [17]	growth [18]	growth [19]
NC(=Nc1ccc(OCCCCCCCCn2cnnn2)cc1)c1ccccc1	10.8%	21.3%	57%	18.6%	82.5%	23.7%	34.5%	15.4%	46.3%	11.8%	38.8%	49.7%	18.1%	–	–	–	–	–	–
COc1cc(C2CC(c3cc(OC)c(OC)c(OC)c3)=Nc3c(N)nc(N)nc3N2)ccc1Oc1nc(Nc2ccc(F)cc2)nc(N(C)C)n1 (stereo not given)	89.8%	106%	94.4%	99.9%	38.1%	52.9%	36.6%	15.1%	78.6%	24.6%	63.5%	58.9%	66.5%	56.8%	73.9%	70.7%	26.5%	61.3%	62%
CN1CCN(CCS(=O)(=O)Nc2cc(-c3ccc4ncnc(Nc5ccc(F)c(Cl)c5)c4c3)cnc2Cl)CC1	13%	48.9%	-15.5% (active)	39.9%	-10.2% (active)	55.6%	19.4%	20.2%	-90.5% (active)	-41.3% (active)	40.8%	18.2%	20.9%	10.1%	-31.9% (active)	14.8%	-1.07% (active)	7.8% (active)	-8.6% (active)
CC(=O)Nc1cccc(-n2c(COc3ccc(I)cc3)nc3ccccc32)c1	83.5% and 106%	68.3% and 113%	102% and 107%	118% and 120%	79.9% and 116%	101% and 108%	101% and 109%	67.5% and 104%	86.9% and 106%	70.7% and 109%	81% and 99.1%	112% and 106%	102% and 115%	70.1% and 111%	96.9% and 128%	99.4% and 101%	80.7% and 107%	79.1% and 101%	84.5% and 107%
CN1CCN(C(=O)Oc2cc3c(c4ccccc24)[C@H](CCl)CN3C(=O)c2cc3cc(OCCCN4CCC4)ccc3[nH]2)[C@H]2CSSC[C@H]21	-65% (active)	-14.5% (active)	-13.1% (active)	-37.8% (active)	-18.8% (active)	4% (active)	-8.82% (active)	3.04% (active)	-64.8% (active)	-14.8% (active)	-9.36% (active)	-15.6% (active)	-75.2% (active)	-54.8% (active)	-81.5% (active)	-3.53% (active)	-78.8% (active)	-6.36% (active)	-75.2% (active)
CCOc1ccccc1[C@H]1C(C(=O)c2ccc(Cl)cc2)C2(N[C@@H]1c1ccccc1)C(=O)Nc1ccc(Br)cc12 (stereo not given in full)	-39.1% (active)	-68.4% (active)	15.8%	7.94% (active)	-46.9% (active)	41%	-76.5% (active)	-13% (active)	-15% (active)	-68.7% (active)	14.2%	44%	-38% (active)	-4.42% (active)	-82.3% (active)	23%	-88.4% (active)	-42.6% (active)	-70.2% (active)
Cc1cc(N=C(N)c2ccccc2)ccc1OCCCCCCCCn1ccnc1	-28% (active)	–	18.7%	-14.4% (active)	16.3%	15%	4.01% (active)	12.4%	-77.2% (active)	–	-12.2% (active)	-2.36% (active)	-17.5% (active)	–	–	–	–	–	–
O=C(c1ccc(O)cc1)C1[C@H](c2ccc(Cl)cc2)[C@@H](c2ccccc2)NC12C(=O)Nc1ccccc12 (stereo not given in full)	-41.7% (active)	-13.8% (active)	9.03% (active)	-20.1% (active)	-27.8% (active)	14.4%	-43.2% (active)	-8.58% (active)	-40.2% (active)	-80.2% (active)	22.4%	77.7%	-27% (active)	-8.98% (active)	-82.9% (active)	20.5%	-74% (active)	-48.6% (active)	-50.6% (active)
Cc1ccc(C(=O)Nc2cccc(C(=O)NC(=S)Nc3ccc(S(N)(=O)=O)cc3)c2)cc1	76.9%	67.5%	87.3%	74.9%	67.5%	74.7%	81.7%	71.2%	59.8%	81.3%	61.4%	79.1%	83.7%	48.6%	98.4%	77.3%	46.4%	60.3%	76.4%
CC1=C(C(=O)Nc2ccccc2)C(c2ccc3ccccc3c2)n2c(nc3ccccc32)N1 (stereo not given)	73.3%	84%	66.3%	113%	64.2%	8.83% (active)	10.6%	43.8%	72.5%	5.61% (active)	72.5%	81.1%	66.6%	63%	112%	46.2%	53.3%	37%	81.8%
COc1ccc(N=Nc2c(N)nn3c(N)c(C#N)c(-c4ccccc4)nc23)cc1	32.3%	0.868% (active)	45.7%	-1.62% (active)	-9.66% (active)	53.1%	13.8%	71.8%	28.5%	9.1% (active)	11.6%	71%	74.2%	-4.5% (active)	80.8%	24.4%	8.34% (active)	39.4%	-3.46% (active)
CC1=C(C(=O)Nc2ccccc2)C(c2cccc(Cl)c2Cl)n2c(nc3ccccc32)N1 (stereo not given)	61.3%	70.5%	60.3%	88.6%	40.6%	33.2%	53.4%	26.5%	71.4%	71.4%	42.5%	60.8%	48.8%	25.3%	63.9%	71.1%	34.5%	47.1%	71.4%
O=C1NC(=S)/C(=C/c2cn(-c3ccccc3)nc2-c2ccccc2)S1	12.5%	34.1%	31.7%	72.6%	13.7%	17.7%	20.8%	22.2%	10.4%	39.5%	36.4%	6.05% (active)	25%	-9.92% (active)	33.2%	34.4%	9.95% (active)	17%	22.5%
CC(=O)Nc1ccc(S(=O)(=O)Nc2ccc(-c3ccc4c(c3)NC(=O)/C4=C\c3ccc[nH]3)cc2)cc1	42.1%	85%	64.8%	87%	91.5%	79.6%	104%	64.8%	92.5%	88.7%	112%	102%	100%	75.2%	96.6%	93.4%	107%	94.9%	84%
Cc1cc(C)c2[nH]c(=O)c(C(c3nnnn3Cc3ccc4c(c3)OCO4)N3CCN(C)CC3)cc2c1 (stereo not given)	105%	102%	107%	111%	99.9%	105%	97.9%	107%	110%	112%	101%	110%	111%	120%	114%	103%	114%	104%	104%
Clc1ccc(CNc2nc(SCCN3CCOCC3)nc3c2cnn3CC(Cl)c2ccc(Br)cc2)cc1 (stereo not given)	49.4%	62.6%	83.8%	58.6%	48%	23.4%	39.6%	7.71% (active)	1.86% (active)	44.1%	49.3%	33.2%	37.2%	48.5%	5.78% (active)	57.1%	51.1%	14.3%	27.4%
